Experimental data: PubChem BioAssay (NCATS)
“And” between values parts separate entries of the source, which are not always exact repeats. Equal values may be shown once. For some assays here: Potency and affinity values are given separately. The source made the active and inactive calls. The rule behind the calls is not given here.

Settings: Ebola virus entry assay, reporter ratio channel; AC50: Channel type: primary unless noted; outcome: Channel type: primary unless noted

Compound | AC50 | outcome
CN(C)CC/C=C1\c2ccccc2COc2ccccc21 | 14.1 µM (active) | 
CN1CCC(=C2c3ccccc3C=Cc3ccccc32)CC1 | 10 µM (active) | 
COC(=O)C1=C(C)NC(C)=C(C(=O)OCCN(C)Cc2ccccc2)C1c1cccc([N+](=O)[O-])c1 (configuration not stated) | 10 µM (active) | 
CN1CCN(CCCN2c3ccccc3Sc3ccc(C(F)(F)F)cc32)CC1 |  | inactive [Channel type: confirmation]
OCCN1CCN(CCCN2c3ccccc3Sc3ccc(Cl)cc32)CC1 | 2.24 µM (active) | 
C#C[C@]1(O)CC[C@H]2[C@@H]3CCC4=Cc5oncc5C[C@]4(C)[C@H]3CC[C@@]21C | 6.31 µM (active) | 
CN1CCc2cccc3c2[C@H]1Cc1ccc(O)c(O)c1-3 | 28.2 µM (active) | 
CCOC(=O)C1(c2ccccc2)CCN(CCC(C#N)(c2ccccc2)c2ccccc2)CC1 | 10 µM (active) | 
CCN(CC)CCN1C(=O)CN=C(c2ccccc2F)c2cc(Cl)ccc21 | 39.8 µM (active) | 
COc1cc2c(cc1OC)C(=O)C(CC1CCN(Cc3ccccc3)CC1)C2 (configuration not stated) | 22.4 µM (active) | 
COc1cc2ncnc(Nc3ccc(F)c(Cl)c3)c2cc1OCCCN1CCOCC1 | 2.51 µM (active) | 
CCCCc1oc2ccc(NS(C)(=O)=O)cc2c1C(=O)c1ccc(OCCCN(CCCC)CCCC)cc1 |  | inactive [Channel type: confirmation]
O=C1c2cccc3c2[C@H](CCC3)CN1[C@@H]1CN2CCC1CC2 | 28.2 µM (active) | 
Oc1ccc(C2CNCCc3c2cc(O)c(O)c3Cl)cc1 (configuration not stated) |  | inactive
CNC(=O)c1cc(Oc2ccc(NC(=O)Nc3ccc(Cl)c(C(F)(F)F)c3)cc2)ccn1 | 35.5 µM (active) | 
CN1CCN(C2=Nc3cc(Cl)ccc3Nc3ccccc32)CC1 | 14.1 µM (active) | 
Cc1c(O)cccc1C(=O)N[C@@H](CSc1ccccc1)[C@H](O)CN1C[C@H]2CCCC[C@H]2C[C@H]1C(=O)NC(C)(C)C | 39.8 µM (active) | 
CCOC(=O)N1CCC(=C2c3ccc(Cl)cc3CCc3cccnc32)CC1 | 6.31 µM (active) | 
CN(C)CCC=C1c2ccccc2CCc2ccccc21 | 7.94 µM (active) | 

Compound | AC50 | outcome
CN(C)CCC[C@@]1(c2ccc(F)cc2)OCc2cc(C#N)ccc21 | 39.8 µM (active) | 
CNCCC(Oc1ccc(C(F)(F)F)cc1)c1ccccc1 (configuration not stated) | 3.55 µM (active) | 
NC(=O)C(c1ccccc1)(c1ccccc1)[C@@H]1CCN(CCc2ccc3c(c2)CCO3)C1 | 31.6 µM (active) | 
CN1CCN(C(c2ccccc2)c2ccccc2)CC1 | 22.4 µM (active) | 
Nc1nc(N)c2nc(-c3ccccc3)c(N)nc2n1 |  | inactive
CNC1(C)C2CCC(C2)C1(C)C (configuration not stated) | 35.5 µM (active) | 
Cc1ccccc1C(=O)Nc1ccc(C(=O)N2CCCC(O)c3cc(Cl)ccc32)c(C)c1 (configuration not stated) | 25.1 µM (active) | 
CNCC[C@@H](Oc1ccccc1C)c1ccccc1 | 10 µM (active) | 
CN(C)CCCN1c2ccccc2CCc2ccc(Cl)cc21 |  | inactive [Channel type: confirmation]
CC12CC3CC(C)(C1)CC(N)(C3)C2 | 14.1 µM (active) | 
CCN(CC)C(=S)SSC(=S)N(CC)CC | 7.94 µM (active) and 22.4 µM (active) | 
CN1CCC[C@@H]1Cc1c[nH]c2ccc(CCS(=O)(=O)c3ccccc3)cc12 | 25.1 µM (active) | 
COC(=O)C1=C(C)NC(C)=C(C(=O)OCC(C)C)C1c1ccccc1[N+](=O)[O-] (configuration not stated) | 17.8 µM (active) | 
OC(CCN1CCCC1)(c1ccccc1)C1CCCCC1 (configuration not stated) | 20 µM (active) | 
Cc1ncc([N+](=O)[O-])n1CCO |  | inactive
Cc1ccc(NC(=O)c2ccc(CN3CCN(C)CC3)cc2)cc1Nc1nccc(-c2cccnc2)n1 | 12.6 µM (active) | 
CCC(=O)C(CC(C)N(C)C)(c1ccccc1)c1ccccc1 (configuration not stated) | 7.94 µM (active) | 
Cc1nc(Nc2ncc(C(=O)Nc3c(C)cccc3Cl)s2)cc(N2CCN(CCO)CC2)n1 | 7.94 µM (active) | 
COC(=O)[C@H]1[C@H]2C[C@@H]3c4[nH]c5cc(OC)ccc5c4CCN3C[C@H]2C[C@@H](OC(=O)c2cc(OC)c(OC)c(OC)c2)[C@@H]1OC | 25.1 µM (active) | 

Settings: Ebola virus entry reporter assay, green channel fluorescence

Compound | outcome
CN1CCC(=C2c3ccccc3C=Cc3ccccc32)CC1 | inactive
COC(=O)C1=C(C)NC(C)=C(C(=O)OCCN(C)Cc2ccccc2)C1c1cccc([N+](=O)[O-])c1 (configuration not stated) | inactive
C#C[C@]1(O)CC[C@H]2[C@@H]3CCC4=Cc5oncc5C[C@]4(C)[C@H]3CC[C@@]21C | inactive
CN1CCc2cccc3c2[C@H]1Cc1ccc(O)c(O)c1-3 | inactive
CCOC(=O)C1(c2ccccc2)CCN(CCC(C#N)(c2ccccc2)c2ccccc2)CC1 | inactive
CCN(CC)CCN1C(=O)CN=C(c2ccccc2F)c2cc(Cl)ccc21 | inactive
COc1cc2c(cc1OC)C(=O)C(CC1CCN(Cc3ccccc3)CC1)C2 (configuration not stated) | inactive
COc1cc2ncnc(Nc3ccc(F)c(Cl)c3)c2cc1OCCCN1CCOCC1 | inactive
O=C1c2cccc3c2[C@H](CCC3)CN1[C@@H]1CN2CCC1CC2 | inactive
Oc1ccc(C2CNCCc3c2cc(O)c(O)c3Cl)cc1 (configuration not stated) | inactive
CNC(=O)c1cc(Oc2ccc(NC(=O)Nc3ccc(Cl)c(C(F)(F)F)c3)cc2)ccn1 | inactive
CN1CCN(C2=Nc3cc(Cl)ccc3Nc3ccccc32)CC1 | inactive
Cc1c(O)cccc1C(=O)N[C@@H](CSc1ccccc1)[C@H](O)CN1C[C@H]2CCCC[C@H]2C[C@H]1C(=O)NC(C)(C)C | inactive
CN(C)CCC=C1c2ccccc2CCc2ccccc21 | inactive
CN(C)CCC[C@@]1(c2ccc(F)cc2)OCc2cc(C#N)ccc21 | inactive
CN1CCN(C(c2ccccc2)c2ccccc2)CC1 | inactive
Nc1nc(N)c2nc(-c3ccccc3)c(N)nc2n1 | inactive
CNC1(C)C2CCC(C2)C1(C)C (configuration not stated) | inactive
Cc1ccccc1C(=O)Nc1ccc(C(=O)N2CCCC(O)c3cc(Cl)ccc32)c(C)c1 (configuration not stated) | inactive
CC12CC3CC(C)(C1)CC(N)(C3)C2 | inactive
Cc1ncc([N+](=O)[O-])n1CCO | inactive
Cc1ccc(NC(=O)c2ccc(CN3CCN(C)CC3)cc2)cc1Nc1nccc(-c2cccnc2)n1 | inactive
Cc1nc(Nc2ncc(C(=O)Nc3c(C)cccc3Cl)s2)cc(N2CCN(CCO)CC2)n1 | inactive
COC(=O)[C@H]1[C@H]2C[C@@H]3c4[nH]c5cc(OC)ccc5c4CCN3C[C@H]2C[C@@H](OC(=O)c2cc(OC)c(OC)c(OC)c2)[C@@H]1OC | inactive
